Screening results as filed in PubChem.
This excerpt belongs to a sample that is enriched for hits.
ST2 inh: inhibitors of human ST2 (IL1RL1) binding to IL-33; Q01638; AlphaLISA ST2-Fc/biotin-IL-33 interaction, 1 h; inhibition, % for hits at 17 µM; actives 2.3% (n = 78,000); AID 1259354; in the data active = inhibition above about 30%
Target sequence (Q01638 whole entry, looked up): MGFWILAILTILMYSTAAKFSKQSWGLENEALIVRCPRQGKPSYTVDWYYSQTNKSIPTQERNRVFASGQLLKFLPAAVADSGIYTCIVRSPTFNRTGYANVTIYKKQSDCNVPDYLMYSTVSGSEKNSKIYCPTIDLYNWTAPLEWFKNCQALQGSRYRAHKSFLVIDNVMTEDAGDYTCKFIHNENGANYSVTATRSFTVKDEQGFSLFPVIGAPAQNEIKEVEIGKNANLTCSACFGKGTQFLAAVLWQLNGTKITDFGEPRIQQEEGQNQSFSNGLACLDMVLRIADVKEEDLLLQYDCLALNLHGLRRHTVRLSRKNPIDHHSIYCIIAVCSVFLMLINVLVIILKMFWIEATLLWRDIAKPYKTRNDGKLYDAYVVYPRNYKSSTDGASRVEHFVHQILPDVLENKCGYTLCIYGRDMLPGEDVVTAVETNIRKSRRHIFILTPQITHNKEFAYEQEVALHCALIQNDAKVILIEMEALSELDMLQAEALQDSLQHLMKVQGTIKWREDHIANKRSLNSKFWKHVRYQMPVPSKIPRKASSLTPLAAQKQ
* marks the source's active call; other numbers are inactive results; i = inactive.

SMILES	ST2 inh
CCc1nc2cccnc2n1C1CCN(S(=O)(=O)c2ccc(C(C)(C)C)cc2)CC1	i
COc1ccc(CCNc2oc(COc3cccc(C)c3)nc2C#N)cc1	30.0%*
CC(=O)N1CCc2cc(N=Cc3cc([N+](=O)[O-])ccc3O)ccc21	i
COc1ccc(OCC(=O)Nc2cc(N3CCCS3(=O)=O)ccc2OC)cc1	i
Cc1ccc(C(c2ccc(C)o2)c2cc([N+](=O)[O-])cc(Br)c2O)o1	i
N.N.[Cl-].[Cl-].[Pt+4]	77.0%*
COC(=O)[C@@H]1Cc2ncn(Cc3ccc(Cl)cc3)c2CN1S(=O)(=O)c1ccc(F)cc1	i
COc1ccc2cc3cc(C(=O)Nc4ccc(F)cc4)sc3nc2c1	35.0%*
CCc1ccccc1NS(=O)(=O)c1ccc(Br)s1	i
CC(=O)c1ccc(N2CCN(C(=O)CCC3=NS(=O)(=O)c4ccccc4N3)CC2)cc1	i
O=[N+]([O-])c1ccc(S(=O)(=O)N2CCN(c3ccc(Cl)cc3)CC2)cc1	33.0%*
C=C1c2cc(OCC)ccc2NC(=O)N1c1ccccc1	i
O=C1c2ccccc2NC(c2ccc(Br)cc2)N1Cc1ccccc1 (configuration not stated)	i
O=C(NC[C@H]1O[C@@H](CO)[C@@H](O)[C@H]1N1CCN(c2cccc(C(F)(F)F)c2)CC1)c1cccc(F)c1	i
Cc1nnsc1CNc1nc(-c2cccnc2)nc2c1cnn2C	i
COCCN1C(=O)N(Cc2cccnc2)C(=O)C12CCN(Cc1nc(-c3ccccc3)cs1)CC2	i
Cc1ccc(/C=C2\CS/C(=C\c3ccc(C)o3)C2=O)o1	60.0%*
COc1cc(NC2OC(=O)c3ccccc32)c(OC)cc1Cl (configuration not stated)	i
N#CC1=C(N)n2c(s/c(=C\c3ccco3)c2=O)=C(C#N)C1c1ccco1 (configuration not stated)	37.0%*
COc1ccc(CNC(=O)c2ncn[nH]2)cc1	i
N#Cc1nc(COc2ccccc2Cl)oc1N1CCC(C(N)=O)CC1	i
COc1ccc(-c2csc(/C(C#N)=C/c3cccc(F)c3)n2)cc1	43.0%*
Oc1oc(-c2ccccc2)nc1C=Nc1cccc(C(F)(F)F)c1	i
Cc1ccc(-c2nc3cc(Cl)ccc3o2)cc1NC(=O)c1ccco1	i
FC(F)(F)c1cc(-c2cccs2)nc(NCC2CCCO2)n1 (configuration not stated)	i
SMILES	ST2 inh
CCCCN(CC)C(=O)C1c2ccccc2C(=O)N2CCc3cc(OCC)c(OCC)cc3C12 (configuration not stated)	i
Cc1ccc(S(=O)(=O)N=C(CN2CCOCC2)N2CCCCC2)cc1	i
CCN(CC)C(=O)CC[C@@H]1CNC(=O)[C@@H]2C[C@H](NC(=S)Nc3ccccc3)CN12	36.0%*
CCCC12CN3CC(C)(CN(C1)C3c1cccc([N+](=O)[O-])c1)C2=O (configuration not stated)	i
COc1ccc(C(CC(=O)N2CCN(c3cnccn3)CC2)c2ccccc2)cc1 (configuration not stated)	i
CCC(C)Oc1ccc(/C=C2/NC(=O)NC2=O)cc1OC (configuration not stated)	i
Cc1ccnc(Nc2nc(-c3ccccn3)cs2)c1	i
CC1N=C2c3ccccc3N=C(SCC(=O)c3ccc(F)cc3)N2C1=O (configuration not stated)	i
COc1ccc(N(C(C)C(=O)Nc2ccccc2C(=O)NC2CCCCC2)S(C)(=O)=O)cc1 (configuration not stated)	i
COc1ccc(NC(=O)CSc2ncccn2)cc1	i
Cc1ccc(N2C(=O)C3N=NN(CC(=O)Nc4ccc(F)cc4F)C3C2=O)cc1 (configuration not stated)	i
COc1cc(C2N(Cc3ccccc3)CCN2Cc2ccccc2)ccc1O	i
COc1ccccc1N(C)c1cc(F)c(F)c(F)c1F	i
CC(=O)N1CC[C@@]2(O)CCCC[C@@H]2[C@H]1c1ccccc1	i
CC1CCCN(C(=O)C2c3ccccc3C(=O)N(C)C2c2cccs2)C1 (configuration not stated)	i
O=[N+]([O-])c1ccc(-c2nnc(S)n2-c2ccccc2)cc1	i
CCN(CC)CCN(C)Cc1cc(I)c(O)c(OC)c1	94.0%*
O=C(OCc1ccc(-c2ccc(Br)cc2)o1)c1ccc2c(c1)OCCO2	i
O=C(NC(Nc1ccc(Cl)cc1)C(Cl)(Cl)Cl)c1cccnc1 (configuration not stated)	i
CC(c1cccc(-c2coc3ccccc3c2=O)c1)N1CCCC1 (configuration not stated)	i
Cc1ccc(S(=O)(=O)Nc2cccc(C(=O)NN)c2)cc1	i
O=C(O)c1cccnc1CN1CCN(c2nsc3ccccc23)CC1	i
CCOc1ccc(CNc2ccc3c(c2)ncn3C(C)(C)C)cc1	i
COc1cc(NC(=O)CSc2nnc(-c3ccco3)c(-c3ccco3)n2)cc(OC)c1	31.0%*
Cc1ccc(C(NC(=O)Cc2nc(C)sc2C)c2ccncc2)cc1 (configuration not stated)	i
